Legend:
Assay in all cases: PBM binding z-score (relative to random genomic background probes); higher = stronger binding; sequences stand for … in GC…GCGATTGACAGCGTAGAATGAAGG
[1] = test system: RARb homodimer (NR concentration 270 nM)
Method in brief: (§1)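 Antibodies against each partner of ligand-free nuclear receptor dimers (one per run) detected binding on custom Agilent 4×180K protein-binding microarrays after 1 h incubation. The double-stranded probes had 34-nt variable regions carrying direct-repeat seeds, single-nucleotide variants, half-site ablations and random human genomic background sequences. Binding z-scores, from regression-normalized fluorescence, use the random background probes as reference.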

[2] = test system: RARg:RXRa (NR concentration 270 nM, RXRa partner concentration 90 nM)
Method in brief: as §1

[3] = test system: RARg homodimer (NR concentration 270 nM)
Method in brief: as §1

[4] = test system: RXRa DBDmut IVT, anti-RXR (DBD mutation: RXRa K156A/R161A, NR concentration 90 nM)
Method in brief: as §1

[5] = test system: RXRa homodimer (NR concentration 180 nM)
Method in brief: as §1

[6] = test system: THRa:RXRa (NR concentration 90 nM, RXRa partner concentration 90 nM)
Method in brief: as §1

[7] = test system: THRa homodimer (NR concentration 90 nM)
Method in brief: as §1

[8] = test system: VDR homodimer (NR concentration 270 nM)
Method in brief: as §1

Row | Sequence | PBM binding z-score [1] | PBM binding z-score [2] | PBM binding z-score [3] | PBM binding z-score [4] | PBM binding z-score [5] | PBM binding z-score [6] | PBM binding z-score [7] | PBM binding z-score [8]
1 | GATGCAGGGTCAGCTAGAGGCCAGAGTATGGAAA | 3.34 | 6.65 | 5.08 | 1.24 | 4.39 | 2.95 | 0.228 | 0.522
2 | ATCTCTAGGTAAAACTTCAGTGAATCCCGAGGAT | -0.785 | 0.396 | 0.43 | -0.375 | 0.101 | 0.283 | -0.319 | -0.455
3 | TCTTGTAGATCAACAGGAGGTTACGAAAGATCGA | 0.979 | 1.06 | 0.394 | 0.347 | 1.19 | 1.5 | -0.205 | 0.0245
4 | TCTCGGAGGACACGAAGGTCAGAGCCTTCCAGAG | 3.54 | 3.52 | 4.07 | 0.518 | 2.04 | 2.66 | 0.555 | 1.24
5 | CTCAAAAGGTCGGTTGAGGTGAGTATACGGATAA | 2.58 | 2.78 | 2.85 | 0.765 | 2.66 | 5.22 | 1.15 | 0.384
6 | ACTTACGGGTCAACGAGGATATAGCACGCGTATA | 2.74 | 5.35 | 4.72 | 2.12 | 5.48 | 3.55 | 0.687 | 2.15
7 | CCTCGGAGGACAGAAGGTTAGAGCTGTCCGCTTT | 0.668 | 0.736 | 0.681 | -0.0367 | -0.125 | 0.441 | -0.513 | -0.565
8 | ACTAGCAGCCCAAGTTTGGGTCACTCAAACAAAG | 1.74 | 0.618 | 0.518 | -0.56 | 0.612 | 2.1 | 1.15 | -0.0283
9 | GTTATTAGTTGAAAGGGCAACCGAATGATTCTCG | 2.41 | 1.75 | 1.95 | 1.16 | 1.64 | 1.18 | 0.669 | 1.55
10 | AATACAGGGTCACTAGGGCAGAGTAGGTACGAAT | 3.68 | 5.3 | 5.01 | 2.74 | 5.8 | 3.45 | 1.6 | 2.98
11 | AGTCAAAGTTCAGGACAAGGTAACGTAAAGCACG | 3.29 | 5.05 | 5.13 | 3.14 | 3.26 | 4.05 | 2.59 | 2.15
12 | CCTAGCAGGCCATGGTCACTCAAGCATTTCGCTT | 0.33 | -0.134 | 0.141 | -0.0842 | -0.236 | -0.37 | -0.618 | -0.529
13 | CGTCCAAGGTCAATGCTAGGTCAGCGAAAGCATT | 4.51 | 7.74 | 7.14 | 3.47 | 5.38 | 4.61 | 3.1 | 3.23
14 | TCTATGAGTTGATTAGGGCAACCGAAACAGCGGA | 0.553 | 0.54 | 0.536 | 1.45 | 0.681 | 0.857 | -0.131 | 0.333
15 | TCTAGCAGGCCAGAGTGTCACTCAAGAGGTACGG | 0.119 | 0.145 | 0.167 | -0.194 | 0.302 | -0.304 | -1.19 | -0.738
16 | TCAGACAGGGGAAGGTAACTCAGGTACGCAGTCG | 0.725 | 0.0159 | -0.128 | 1.16 | 0.547 | 1.38 | 1.02 | 0.491
17 | CGAACTAGGTCAAAACAGGACAGTGAAGGATGAT | 2.27 | 3.48 | 3.77 | 1.49 | 2.25 | 4.13 | 0.485 | 0.573

Row | Sequence | PBM binding z-score [1] | PBM binding z-score [2] | PBM binding z-score [3] | PBM binding z-score [4] | PBM binding z-score [5] | PBM binding z-score [6] | PBM binding z-score [7] | PBM binding z-score [8]
18 | CCTGCTAGGTCATGGTCAGCTGATCTACAGTATG | 3.13 | 3.97 | 4.53 | 1.96 | 3.2 | 3.17 | 1.23 | 0.608
19 | GGGACTGGGGCAAAGCAGGTTACCATAAGGTTGG | 1.75 | 0.941 | 0.994 | -1.03 | 0.55 | 3.3 | 1.32 | 0.624
20 | GTACAAAGGTGAATAGGTCGTTGATGAGTAGGCG | 3.11 | 4.37 | 2.79 | 0.47 | 3.43 | 1.72 | -0.0459 | 0.65
21 | CGAACGAGGTCAAGGACAGTGAATCTCCGCACGC | 4.19 | 6.33 | 6.59 | 4.23 | 7.03 | 4.43 | 3.19 | 3.5
22 | CCTCGTTGGTCAAGGTCACACACGCTATAGGTAC | 4.51 | 4.58 | 5.23 | 1.8 | 4.83 | 4.05 | 4.37 | 3.86
23 | CAAACTATGTCACCGGAAGGTCAAAGTCCGCATG | 4.63 | 5.37 | 4.06 | 1.32 | 4.15 | 3.11 | 1.99 | 2.33
24 | AGAACGAGGACACGCTGAGTTGATAGCAGAGTAG | 0.357 | 0.807 | 1.74 | 0.835 | -0.00543 | 3.15 | 2.29 | 1.14
25 | TCAGACAGGTGTAGGTAACTCAGGTACGCAGTCG | 0.242 | 0.0352 | 0.143 | 1.07 | 0.607 | 0.923 | 0.621 | 0.47
26 | AGTCAAAGTTCAGGATGAGGTAACGTAAAGCACG | 3.38 | 4.78 | 4.82 | 2.73 | 3.26 | 4.21 | 1.73 | 2.09
27 | TCATAGAGGTAAATGCTAGGTGAAAGTCCGATCT | 0.335 | 0.753 | 0.235 | 0.932 | 0.849 | 1.94 | 0.361 | -0.248
28 | AGAATGAGGTTATACGTAGATCCGGGAAGAAAGT | 0.443 | 1.39 | 0.944 | 1.78 | 1.82 | 1.94 | 0.512 | 0.912
29 | ACTAGTTGGTTAGCTGAGGTCACACACAATTCGG | 4.12 | 3.62 | 3.42 | 1.62 | 3.95 | 4.7 | 5.36 | 3.78
30 | TCTAGTTGGTCACGGAGGTCACATACGACGGGTA | 4.57 | 4.42 | 4.92 | 1.16 | 4.57 | 3.68 | 2.58 | 2.84
31 | TCTAGTTGGTCAAAGGTCCCACACTCGAAATGCG | 1.47 | 1.55 | 1.05 | 1.26 | 1.75 | 0.71 | 0.58 | 0.39
32 | TAGCCTAGGTCATGCGGGCCAGTGTAGTGTCGGC | 3.06 | 3.69 | 4.29 | 0.446 | 2.6 | 2.99 | 0.878 | 0.567
33 | CAAACTAGGTAACAGAGGTCAAAGTCCGTGCGTA | 4.45 | 5.28 | 4.28 | 2.34 | 6.18 | 4.1 | 1.95 | 4.49
34 | CCTAGTTGGTCAAGGTCACAGACGCTATAGGTAC | 4.33 | 4.74 | 5.11 | 2.16 | 4.88 | 4.13 | 4.27 | 3.55
